{"source": "PubChem BioAssay (NCATS)", "note": "Inconclusive results are not listed. Calls of active or inactive are those of the source. Calls follow the shape of the dose curve; as a rule, active = well fitted curve in the direction sought with a large enough effect; inconclusive = small, poorly fitted or top-dose-only effect, or another doubt; inactive = no such curve, though single readings can be large; an effect the other way counts as inactive or inconclusive. Potency is read from the fitted curve at half-maximal effect."}
{"assay": "qHTS of pediatric cancer cell lines to identify multiple opportunities for drug repurposing: Confirmatory screen for U-2 OS cells (AID 1347122); also: nearly all actives have a fitted effect of over 65% in size", "conditions": "U-2 OS osteosarcoma cell viability; series mostly up to 45.9 µM", "procedure,_shortened": "(§1)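 Cells (500-1,000/well) in growth media were settled 5 h at 37 degrees C, then given compounds for 48 h. Viability was read as CellTiter-Glo luminescence. Primary runs used MIPE at 11 points (0.78 nM-46 µM) and NPC at 8 points (0.59 nM-46 µM); follow-ups used 11 points.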"}
{"smiles": "Clc1ccc2nsnc2c1NC1=NCCN1", "Potency": "inactive"}
{"smiles": "CCC1(c2ccccc2)C(=O)NCNC1=O", "Potency": "inactive"}
{"smiles": "O=C1c2c(O)ccc(O)c2C(=O)c2c(NCCNCCO)ccc(NCCNCCO)c21", "Potency": "5.22 µM (active)"}
{"smiles": "CN1CCN(CCCN2c3ccccc3Sc3ccc(Cl)cc32)CC1", "Potency": "5.85 µM (active)"}
{"smiles": "COc1cc2c(c(OC)c1OC)-c1ccc(OC)c(=O)cc1[C@@H](NC(C)=O)CC2", "Potency": "0.112 µM (active)"}
{"smiles": "CS(=O)(=O)CCNCc1ccc(-c2ccc3ncnc(Nc4ccc(OCc5cccc(F)c5)c(Cl)c4)c3c2)o1", "Potency": "20.8 µM (active)"}
{"smiles": "CC(CCc1ccc(O)cc1)NCCc1ccc(O)c(O)c1", "note": "(stereo not drawn)", "Potency": "inactive"}
{"smiles": "NC(=O)NO", "Potency": "23.3 µM (active)"}
{"smiles": "CC(COc1ccccc1)N(CCCl)Cc1ccccc1", "note": "(stereo not drawn)", "Potency": "inactive"}
{"smiles": "CCCCc1oc2ccccc2c1C(=O)c1cc(I)c(OCCN(CC)CC)c(I)c1", "Potency": "28.2 µM (active)"}
{"smiles": "CS(=O)(=O)Nc1ccc([N+](=O)[O-])cc1Oc1ccccc1", "Potency": "inactive"}
{"smiles": "NC12CC3CC(CC(C3)C1)C2", "Potency": "inactive"}
{"smiles": "O=C(Nc1ccc([N+](=O)[O-])cc1Cl)c1cc(Cl)ccc1O", "Potency": "4.56 µM (active)"}
{"smiles": "COC(=O)Nc1nc2ccc(C(=O)c3cccs3)cc2[nH]1", "Potency": "0.208 µM (active)"}
{"smiles": "O=C(c1ccc(OCCN2CCCCC2)cc1)c1c(-c2ccc(O)cc2)sc2cc(O)ccc12", "Potency": "inactive"}
{"smiles": "Clc1ccc(C(c2ccccc2Cl)C(Cl)Cl)cc1", "note": "(stereo not drawn)", "Potency": "inactive"}
{"smiles": "CC[C@@]1(O)C(=O)OCc2c1cc1n(c2=O)Cc2cc3c(CN(C)C)c(O)ccc3nc2-1", "Potency": "10.4 µM (active)"}
{"smiles": "CC(C)NCC(O)c1ccc(O)c(O)c1", "note": "(stereo not drawn)", "Potency": "7.37 µM (active)"}
{"assay": "qHTS of pediatric cancer cell lines to identify multiple opportunities for drug repurposing: Confirmatory screen for Rh41 cells (AID 1347123);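 also: 48 h compound exposure; nearly all actives have a fitted effect of over 60% in size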", "conditions": "Rh41 rhabdomyosarcoma cells, viability/cytotoxicity qHTS; series mostly up to 45.9 µM", "procedure,_shortened": "as §1"}
{"smiles": "Clc1ccc2nsnc2c1NC1=NCCN1", "Potency": "inactive"}
{"smiles": "CCC1(c2ccccc2)C(=O)NCNC1=O", "Potency": "inactive"}
{"smiles": "O=C1c2c(O)ccc(O)c2C(=O)c2c(NCCNCCO)ccc(NCCNCCO)c21", "Potency": "0.465 µM (active)"}
{"smiles": "CC(C)Cc1ccc(C(C)C(=O)O)cc1", "note": "(stereo not drawn)", "Potency": "4.65 µM (active)"}
{"smiles": "CN1CCN(CCCN2c3ccccc3Sc3ccc(Cl)cc32)CC1", "Potency": "11.7 µM (active)"}
{"smiles": "CS(=O)(=O)CCNCc1ccc(-c2ccc3ncnc(Nc4ccc(OCc5cccc(F)c5)c(Cl)c4)c3c2)o1", "Potency": "8.27 µM (active)"}
{"smiles": "CC(CCc1ccc(O)cc1)NCCc1ccc(O)c(O)c1", "note": "(stereo not drawn)", "Potency": "inactive"}
{"smiles": "NC(=O)NO", "Potency": "inactive"}
{"smiles": "CC(COc1ccccc1)N(CCCl)Cc1ccccc1", "note": "(stereo not drawn)", "Potency": "13.1 µM (active)"}
{"smiles": "CCCCc1oc2ccccc2c1C(=O)c1cc(I)c(OCCN(CC)CC)c(I)c1", "Potency": "17.8 µM (active)"}
{"smiles": "CS(=O)(=O)Nc1ccc([N+](=O)[O-])cc1Oc1ccccc1", "Potency": "18.5 µM (active)"}
{"smiles": "CN(C)CCCN1c2ccccc2CCc2ccc(Cl)cc21", "Potency": "10.4 µM (active)"}
{"smiles": "NC12CC3CC(CC(C3)C1)C2", "Potency": "inactive"}
{"smiles": "O=C(Nc1ccc([N+](=O)[O-])cc1Cl)c1cc(Cl)ccc1O", "Potency": "1.15 µM (active)"}
{"smiles": "O=C(c1ccc(OCCN2CCCCC2)cc1)c1c(-c2ccc(O)cc2)sc2cc(O)ccc12", "Potency": "20.8 µM (active)"}
{"smiles": "CC[C@@]1(O)C(=O)OCc2c1cc1n(c2=O)Cc2cc3c(CN(C)C)c(O)ccc3nc2-1", "Potency": "3.69 µM (active)"}
{"smiles": "CC#C[C@]1(O)CC[C@H]2[C@@H]3CCC4=CC(=O)CCC4=C3[C@@H](c3ccc(N(C)C)cc3)C[C@@]21C", "Potency": "23.3 µM (active)"}
{"assay": "qHTS of pediatric cancer cell lines to identify multiple opportunities for drug repurposing: Confirmatory screen for Rh18 cells (AID 1347125); also: nearly all actives have a fitted effect of over 55% in size", "conditions": "Rh18 rhabdomyosarcoma cells, viability; series mostly up to 45.9 µM", "procedure,_shortened": "as §1"}
{"smiles": "Clc1ccc2nsnc2c1NC1=NCCN1", "Potency": "inactive"}
{"smiles": "CCC1(c2ccccc2)C(=O)NCNC1=O", "Potency": "inactive"}
{"smiles": "O=C1c2c(O)ccc(O)c2C(=O)c2c(NCCNCCO)ccc(NCCNCCO)c21", "Potency": "2.61 µM (active)"}
{"smiles": "CC(C)Cc1ccc(C(C)C(=O)O)cc1", "note": "(stereo not drawn)", "Potency": "inactive"}
{"smiles": "CN(Cc1cnc2nc(N)nc(N)c2n1)c1ccc(C(=O)N[C@@H](CCC(=O)O)C(=O)O)cc1", "Potency": "inactive"}
{"smiles": "COc1cc2c(c(OC)c1OC)-c1ccc(OC)c(=O)cc1[C@@H](NC(C)=O)CC2", "Potency": "inactive"}
{"smiles": "CS(=O)(=O)CCNCc1ccc(-c2ccc3ncnc(Nc4ccc(OCc5cccc(F)c5)c(Cl)c4)c3c2)o1", "Potency": "14.7 µM (active)"}
{"smiles": "CC(CCc1ccc(O)cc1)NCCc1ccc(O)c(O)c1", "note": "(stereo not drawn)", "Potency": "inactive"}
{"smiles": "NC(=O)NO", "Potency": "inactive"}
{"smiles": "CC(COc1ccccc1)N(CCCl)Cc1ccccc1", "note": "(stereo not drawn)", "Potency": "18.5 µM (active)"}
{"smiles": "CCCCc1oc2ccccc2c1C(=O)c1cc(I)c(OCCN(CC)CC)c(I)c1", "Potency": "50.1 µM (active)"}
{"smiles": "CS(=O)(=O)Nc1ccc([N+](=O)[O-])cc1Oc1ccccc1", "Potency": "inactive"}
{"smiles": "NC12CC3CC(CC(C3)C1)C2", "Potency": "inactive"}
{"smiles": "O=C(Nc1ccc([N+](=O)[O-])cc1Cl)c1cc(Cl)ccc1O", "Potency": "3.62 µM (active)"}
{"smiles": "COC(=O)Nc1nc2ccc(C(=O)c3cccs3)cc2[nH]1", "Potency": "inactive"}
{"smiles": "O=C(c1ccc(OCCN2CCCCC2)cc1)c1c(-c2ccc(O)cc2)sc2cc(O)ccc12", "Potency": "inactive"}
{"smiles": "Clc1ccc(C(c2ccccc2Cl)C(Cl)Cl)cc1", "note": "(stereo not drawn)", "Potency": "inactive"}
{"smiles": "CC[C@@]1(O)C(=O)OCc2c1cc1n(c2=O)Cc2cc3c(CN(C)C)c(O)ccc3nc2-1", "Potency": "5.22 µM (active)"}
